# Results: PubChem BioAssay AID504834 (National Center for Advancing Translational Sciences (NCATS), 2011)
# The campaign covered roughly 320,000 compounds. About 22,000 (6.9%) were called active. Not shown: some 27% with an inconclusive outcome. This is one part of a sample in which actives are shown more often than they occur. A number with no mark means an inactive call. Calls come from the whole dose curve; as a rule, active = well fitted inhibition curve with a large enough effect; inconclusive = small, poorly fitted or top-dose-only effect, or another doubt; inactive = no such curve, though single readings can be large or run the other way.
# Test: Primary qHTS for delayed death inhibitors of the malarial parasite plastid, 96 hour incubation
# Details: P. falciparum luciferase reporter growth; series mostly up to 28.7 µM; activity change, negative = inhibition: at the top concentration
# How it was run: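 Luminescence readout: decreased luciferase signal marks inhibited growth of reporter-expressing P. falciparum in infected red cells (2% hematocrit, 0.05% parasitemia final), exposed to compound two generations (96 h, 37 C, 5% CO2).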
# % is set by controls: 0 for no effect and ±100 for the full control effect; potency is the fitted concentration of half-maximal effect.
SMILES,"activity change, negative = inhibition",Potency
C=C1c2c(Cl)ccc(O)c2C(O)=C2C(=O)[C@]3(O)C(O)=C(C(N)=O)C(=O)[C@@H](N(C)C)[C@@H]3[C@@H](O)C12 (stereo not given in full),,0.738 µM (active)
O=C(Nc1nonc1-c1ccc(Cl)cc1)c1ccco1,5.85%,
C[C@H](NC(=O)C1CC(=O)N(c2ccc3c(c2)OCCO3)C1)C(=O)N1CCC(C(=O)O)CC1 (stereo not given in full),-9.53%,
CCN(CC)C(=O)C(=O)Nc1cccc(Br)c1,-5.94%,
O=C(NNS(=O)(=O)Cc1ccccc1)c1ccc([N+](=O)[O-])cc1,5.29%,
FC(F)(F)C1CCCN(c2nsc3ccccc23)C1 (stereo not given),-53.7%,
NC(=O)C1CCN(C(=O)c2ccc3c(=O)n(Cc4cccc(Br)c4)c(=S)[nH]c3c2)CC1,18.4%,
Cn1c(-c2sccc2OCc2cccc(C(F)(F)F)c2)n[nH]c1=S,,14.7 µM (active)
CS(=O)(=O)c1ccc(-c2nnn(CC(=O)Nc3ccc4c(c3)OCCO4)n2)cc1,19.7%,
Clc1cccc(CN2COc3c(cc(Cl)c4cccnc34)C2)c1,,0.329 µM (active)
O=C(CS(=O)(=O)c1cn(Cc2ccc(Cl)cc2)c2ccccc12)N1CCOCC1,,8.28 µM (active)
CCCCSc1nc2c(c(=O)n1CC)SC(C)C2 (stereo not given),-41.8%,
Cc1cc(C)n2nc(C(=O)OCC(=O)N(C)CC(=O)Nc3ccc(F)cc3)nc2n1,7.58%,
Cc1ccc2c(c1)C1CN(C)CCC1N2C(=S)Nc1ccc(Cl)cc1Cl (stereo not given),-2.18%,
CC1(C)C(C=C(Cl)Cl)C1C(=O)N(Cc1ccc(Cl)cc1)C1CCS(=O)(=O)C1 (stereo not given),,11.7 µM (active)
Cc1ccc(S(=O)(=O)N(C)C)cc1NC(=O)C1Cc2ccccc2CN1C(=O)c1ccco1 (stereo not given),-21.9%,
CCOC(=O)CN1C(=O)C(=O)c2cc(C)ccc21,125%,
CCCCn1c(N)c(N(CC)C(=O)c2ccc(N(C)S(=O)(=O)c3ccc(C)cc3)cc2)c(=O)[nH]c1=O,-16.1%,
COC(=O)c1cc(CNC(=O)CC(C)c2ccccc2)ccc1OC (stereo not given),2.52%,
CCOc1ccc(C(=O)N(Cc2ccc(N(C)C)cc2)C2CCS(=O)(=O)C2)cc1 (stereo not given),17.3% [at 5.75 µM],
COc1ccc(-n2nc3c(N4CCC(C(=O)NCc5ccccc5)CC4)nnc(C)c3c2C)cc1,,13.1 µM (active)
CCOC(=O)C1=NN(c2ccc(Cl)cc2)/C(=C/C2=NCCc3cc(OC)c(OC)cc32)S1,,4.15 µM (active)
O=C(CNC(=O)c1ccccc1F)c1ccc(Br)cc1,68.4%,
CC1(C)O[C@H]2CC(=O)OCC23[C@H]2CC[C@@]4(C)[C@H](c5ccoc5)OC(=O)[C@H]5O[C@]54[C@]2(C)C(=O)C[C@@H]13 (stereo not given in full),7.54%,
COc1cccc(C(=O)NCCSc2ccc(Br)cc2)c1,-24.1%,
CC(=O)c1cccc(NC(=O)C2CCN(C(=O)c3ccccc3Cl)CC2)c1,-21.5%,
COC(=O)c1ccc(NC(=O)c2cc3c(CO)cnc(C)c3oc2=Nc2cccc(C(N)=O)c2)cc1,1.25%,

SMILES,"activity change, negative = inhibition",Potency
CCCc1cc(=O)[nH]c(SCC(=O)N2C(C)CCCC2C)n1 (stereo not given),5.23%,
CN(C)NC(=O)c1csnc1-c1c(Cl)cccc1Cl,-3.91%,
COCCn1c(SCC(=O)Nc2ccccc2F)nc2c(c1=O)SCC2,,14.7 µM (active)
COc1cc(NC(=O)CCS(=O)(=O)c2ccc3c(c2)oc(=O)n3C)cc(OC)c1,,1.47 µM (active)
CCN(CC)CCN(C(=O)c1cccc([N+](=O)[O-])c1)c1nc2ccc(OC)cc2s1,30.2%,
O=C(CS(=O)(=O)c1cn(Cc2cccc(F)c2)c2ccccc12)N1CCCCC1,94.6%,
CC(/C=N/NC(=O)c1cc(-c2ccc3ccccc3c2)n[nH]1)=C\c1ccco1,10.6%,
CCCc1cc(=O)oc2c(C)c(O)c(CN3CCCCC3)cc12,,2.08 µM (active)
CCOc1ccc(CCNC(=O)COC(=O)C2CCN(c3ccc(C(F)(F)F)cn3)CC2)cc1OCC,-3.1%,
CCCNC(=O)C(=O)Nc1cc2c3c(c1)CCC(=O)N3CCC2,28.4%,
COc1cc(CCC(=O)N2CCN(c3ccccc3Cl)CC2)cc(OC)c1OC,-23.8%,
COc1ccc(C(=O)NCCSc2ccccc2C)cc1,,3.29 µM (active)
O=C(COC(=O)CNC(=O)C1CCCCC1)Nc1cccc(F)c1,9.28%,
O=C(COC(=O)c1cc(=O)[nH]c2ccccc12)NCc1cccc(Cl)c1,-21.9%,
COc1ccc(NC(=O)NNC(=O)COc2cc(C)c(Cl)c(C)c2)c(OC)c1,15.4%,
CCCCC1(C(=O)OCC)NC(c2ccc(O)cc2)C2C(=O)N(c3ccccc3)C(=O)C21 (stereo not given),34.6%,
CC(C)(C)c1ccccc1NC(=O)CN1C(=O)NC2(CCCC2)C1=O,18%,
Clc1ccc(C2=CSC3=Nc4cccc5cccc(c45)N23)cc1,,3.7 µM (active)
COC(=O)c1ccc(COc2cc([N+](=O)[O-])cc3cccnc23)cc1,105%,
Cc1nc([N+](=O)[O-])cn1CC(=O)Nc1ccc(Cl)cc1,-3.85%,
O=C(CSc1nnc(-c2cccs2)n1Cc1ccccc1)N1CCc2ccccc2C1,,10.4 µM (active)
Cc1ccc(C(CNC(=O)Nc2ccccc2)N2CCN(C)CC2)cc1 (stereo not given),14.9%,
Cc1ccc(C(=O)N2CC(=O)Nc3ccc(F)cc3C2c2ccc(F)cc2)cc1 (stereo not given),,1.47 µM (active)
CCN(CC(=O)NCCc1ccccc1)S(=O)(=O)c1ccc(C)cc1,4.36%,
CC1C(=O)Nc2ccccc2N1C(=O)c1c(F)cccc1F (stereo not given),-2.07%,
O=C(CN1CCN(C(=O)c2cccc(F)c2)CC1)Nc1ccccc1F,43.4%,
Cc1nn(Cc2ccc(Cl)cc2)c(Cl)c1/C=N/NC(=O)CNc1ccccc1F,,9.28 µM (active)

SMILES,"activity change, negative = inhibition",Potency
Cc1cc(=O)[nH]c(SCC(=O)Nc2ccc(Br)cc2)n1,51.7%,
O=c1o[nH]c(-c2ccccc2)c1N=Nc1c(F)cccc1Cl,43%,
CC(=O)Nc1ccc(-c2csc(NC(=O)Nc3ccccc3)n2)cc1,-17%,
COc1ccccc1NC(=O)C1=C(C)NC2=C(C(=O)CCC2)C1c1ccc(C)o1 (stereo not given),17.3%,
COC(=O)c1ccc([C@@H](O)[C@H](C)C(=O)CC(=O)OC(C)(C)C)cc1,-0.0226%,
CCOC(=O)c1sc(NC(=O)CCN2CCOCC2)c(C(=O)OCC)c1C,22.1%,
Cc1ccccc1OCC(=O)Nc1ccc2c(c1)ncn2C,-3.77%,
CC(C)OC(=O)CN1C(=O)c2ccccc2C1=O,,7.38 µM (active)
Cc1ccc(N2C(=O)CC(N3CCSCC3)C2=O)c(C)c1 (stereo not given),32.4%,
C=CCNC(=S)N/N=C/c1ccc(OCc2ccccc2)cc1,10.7%,
CCn1cc(/C=C(\NC(=O)c2cc(OC)c(OC)c(OC)c2)C(=O)N2CCN(C)CC2)c2ccccc21,18.6%,
CCCc1nc2c(c(=O)c3ccccc3n2C)c(=O)n1-c1cc(C)cc(C)c1,,5.86 µM (active)
COc1ccc(Cl)cc1NC(=O)CNc1ccccc1F,-27.6%,
O=C(NCc1ccco1)c1ccc([N+](=O)[O-])cc1Cl,-5.31%,
O=C(Nc1ccccc1C(=O)N1CCOCC1)c1ccc(CSc2ccccc2)cc1,-3.39%,
CCn1c(SCC(=O)Nc2cc(C)c(Cl)cc2OC)nnc1-c1ccco1,29.3%,
CC(OC(=O)CNC(=O)c1ccco1)C(=O)Nc1ccc(Cl)cn1 (stereo not given),19.5%,
O=C(NCCCn1ccnc1)/C(=C\c1ccccc1F)NC(=O)c1ccccc1,22.2%,
CCOC(=O)c1cc2n(c1C)-c1ccccc1C2=O,,9.28 µM (active)
Cn1c(=O)oc2cc(S(=O)(=O)N3CCC(C(=O)Nc4ccc(OC(F)(F)F)cc4)CC3)ccc21,37.5%,
Cc1ccc(-c2csc(NC(=O)c3cnccn3)n2)cc1C,-3.59%,
Cc1ccc(NC(=S)NCCc2ccc(Cl)cc2)c(C)c1,-9.71%,
CCCCn1c(N)c(N(CCOC)C(=O)c2cccc(S(=O)(=O)N3CCCCC3)c2)c(=O)[nH]c1=O,-0.352%,
COc1cccc(NC(=O)CN(C)C(=O)CSCc2nc3scc(-c4cccs4)c3c(=O)[nH]2)c1,28.3%,
CCCCn1c(=S)[nH]c2cc(S(=O)(=O)N3CCCCC3)ccc21,,9.28 µM (active)
COc1ccc(NC(=O)CCNS(=O)(=O)c2ccc3c(c2)c(=O)n(C)c(=O)n3C)cc1OC,65%,
Cc1ccc(C(=O)NCCc2nnc(SCC(=O)Nc3cccc(C(=O)O)c3)n2C)cc1,4.52%,

SMILES,"activity change, negative = inhibition",Potency
CC(C(=O)c1ccc(-c2ccccc2)cc1)[n+]1cccc(Br)c1 (stereo not given),,2.33 µM (active)
Clc1cc(NC2CCCCC2)ncn1,14.6%,
COc1ccc(-c2nn(-c3ccccc3)cc2/C=C\C(=O)Nc2ccc(C(=O)O)cc2)cc1,23.8%,
CCc1nc2cccnc2n1-c1ccc(C(=O)O)cc1,-9.55%,
Cc1cc(NC(=O)c2ccc(F)cc2)ccc1NC(=O)c1ccco1,0.99%,
COc1ccc(CCNC(=O)C2CCCN2C(=O)Nc2ccccc2)cc1OC (stereo not given),-9.5%,
O=C(Nc1nc2ccccc2s1)c1ccc2c(c1)OCO2,31.4%,
NS(=O)(=O)c1ccc(CNC(=O)c2cccc(Oc3ccccc3)c2)cc1,4.38%,
CC1CCCN(CC(O)COCc2ccccc2)C1 (stereo not given),33.6%,
CC(=O)NCCC(=O)Nc1nc(-c2ccc3c(c2)OCCO3)cs1,105%,
CCc1cccc(C)c1NS(=O)(=O)c1cc(Br)cnc1N,19.6%,
CC(C)C(=O)N1c2ccccc2NC2=C(C(=O)CCC2)C1c1ccc(N(C)C)cc1 (stereo not given),,2.33 µM (active)
O=C1[C@@H]2C(c3cccnc3)=NO[C@@H]2C(=O)N1c1ccc(Cl)cc1Cl,33.2%,
Clc1ccc(C[n+]2cc(-c3ccccc3)n3c2CCC3)cc1,,0.586 µM (active)
NS(=O)(=O)c1ccc(CNC(=O)c2cccc(S(=O)(=O)N3CCc4ccccc43)c2)cc1,-17.5%,
CC1CCN(CC(=O)Nc2nccs2)CC1,0%,
C=CCn1c(N)c(C(=O)OCC(C)C)c2nc3ccccc3nc21,39.3%,
Cc1ccc(NC(=O)CSc2nnc(COc3ccccc3C)o2)cc1,-34.1%,
CN(CCC1CCOCC1)Cc1cn[nH]c1-c1ccc(-c2ccccc2)cc1,,13.1 µM (active)
CCc1ccc(NC(=O)COC(=O)c2cccs2)cc1,-27.9%,
COc1ccc2oc(=N)c(C(=O)Nc3ccc(Br)cc3)cc2c1,257%,
CCOC(=O)Cc1cc(=O)[nH]c(/N=C(\N)Nc2ccc(OC)cc2)n1,8%,
Cc1cnc(C(=O)N2CCCC(N3CCN(c4ccccc4F)CC3)C2)cn1 (stereo not given),-0.336%,
N#Cc1ccc(Cn2cc(C(=O)c3ccco3)c3ccccc32)cc1,8.66%,
